Results filed as inconclusive are left out. Activity calls are given as the source filed them. Rule for the calls: active = hit-call score of the fitted dose curve at least 0.9, where 1 is the maximum; inconclusive = response in the unintended direction; inactive = score below 0.9.

Read-out in the test: organic anion transporter (SLCO1B1), SLCO1B1 (gene 10599)
The test can be described thus: CLD_SLCO1B1_6hr: CellzDirect (CLD) Gene Expression Assay for organic anion transporter (SLCO1B1) at 6 hours (AID 2283668).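 Note: active means mRNA induction above DMSO baseline.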 As for the experimental part: CLD_6hr is a cell-based, multiplexed-readout assay that uses hepatocyte, a human liver primary cell, with measurements taken at 6 hours after chemical dosing in a 96-well plate.CLD_SLCO1B1_6hr is one of 16 assay component(s) measured or calculated from the CLD_6hr assay. It is designed to make measurements of mRNA induction, a form of inducible reporter, as detected with chemiluminescence signals by Quantitative Nuclease Protection Assay (qNPA) technology.Data from the assay component CLD_SLCO1B1_6hr was analyzed at the endpoint, CLD_SLCO1B1_6hr, in the positive analysis fitting direction relative to DMSO as the negative control and baseline of activity. Using a type of inducible reporter, gain-of-signal activity can be used to understand changes in the reporter gene as they relate to the gene SLCO1B1. Furthermore, this assay endpoint can be referred to as a primary readout. To generalize the intended target to other relatable targets, this assay endpoint is annotated to the transporter intended target family, where subfamily is organic anion transporter.
Human hepatocyte cultures were treated daily for two consecutive days with fresh dosing solutions containing appropriate concentrations of the 320 ToxCast chemicals (chemical identities were blinded to CellzDirect and other ToxCast collaborators), vehicle control (0.2% DMSO), and positive control inducers as summarized in Table 1. Due to the large number of treatment groups and chemicals examined, the ToxCast chemicals were divided into two groups (spanning two independent cultures of hepatocytes from separate donor preparations (Hu778: ToxCast plates 1 and 2; Hu776: ToxCast plates 3 and 4). Each preparation of human hepatocyte cultures was treated with respective vehicle control, medium only control, set of six positive controls/reference chemicals for the five hepatic receptor pathways, and a subset of eight of the ToxCast chemicals (indoxacarb, pyrithiobac-sodium, norflurazon, cyhalofop-butyl, methomyl, thiram, acetochlor, and propiconazole). These replicate data, coupled with internal replicates designed within the blinded ToxCast chemical library, provided additional data to evaluate interindividual differences between hepatocyte preparations and their potential impact on chemical profiles.Cell morphology and integrity were evaluated using phase-contrast microscopy as an indicator of hepatocyte cell health (Tyson & Green, 1987). Cultures for each treatment group (i.e., media, vehicle [0.2% DMSO], positive control inducers [multiple concentrations], and the ToxCast chemicals [multiple concentrations]) were observed and cell morphology was assessed relative to vehicle control cultures at each harvest time point (0, 6, 24, or 48 h). […] Images were evaluated at the conclusion of the study to assess changes in cell integrity and account for the effects of chemical exposure on uncharacteristic changes in concentration-dependent gene expression profiles. The results from these determinations of apparent cytotoxicity were annotated (yes/no) alongside the corresponding qNPA data for reference.At the conclusion of each treatment period, hepatocyte cultures (96-well) were washed with 1 volume of HBSS, lysed by addition of 25 ul ArrayPlate lysis buffer (HTG, Tucson, AZ), and 70 ul/well of Denaturation Oil, denatured by incubation at 95C for 10 min, and frozen at approximately -70C until analysis by nuclease protection assay (qNPA) (Roberts et al., 2007). For qNPA analysis, cell lysates were thawed at 50C for approximately 30 min, qNPA probes were added, and samples were incubated at 95C for 10 min to begin the detection process by denaturing the target RNA, dissociating the duplexes and secondary structure hybridization. At the conclusion of the hybridization period, S1 nuclease reagent was added to each sample to digest all nonprotected nucleotides at 50C for 60-90 min. […]
With `CC(C)C1(C)N=C(c2nc3ccccc3cc2C(=O)O)NC1=O` (centres undefined), the molecule was classed as inactive. Under `CCCCNC(=O)n1c(NC(=O)OC)nc2ccccc21` stands “inactive”; under `CCNc1nc(Cl)nc(NC(C)C)n1`, “inactive”. Turning to `Oc1ccccc1-c1ccccc1`, the molecule was classed as inactive. Under `CCCN(CCC)c1c([N+](=O)[O-])cc(S(N)(=O)=O)cc1[N+](=O)[O-]` stands “inactive”; under `OC(c1ccc(Cl)cc1)(c1cncnc1)c1ccccc1Cl` (centres undefined), “inactive”. In the case of `COC(=O)N(OC)c1ccccc1COc1ccn(-c2ccc(Cl)cc2)n1`, the molecule was classed as inactive. As to `COP(=S)(OC)Oc1nc(Cl)c(Cl)cc1Cl`, the call was inactive. The same measure for `COP(N)(=O)SC` (centres undefined): “inactive”; for `COc1nc(C)nc(NC(=O)NS(=O)(=O)c2ccccc2Cl)n1`: “inactive”; for `COC(=O)C=C(C)OP(=O)(OC)OC`: “inactive”.

As to `CCNc1nc(Cl)nc(NCC)n1`, the molecule was called inactive.

Turning to `CCOC(=O)CC(SP(=S)(OC)OC)C(=O)OCC` (centres undefined), the call was inactive.

For `O=C(O)c1nc(Cl)ccc1Cl`, the result was inactive. Under `CCCCC(CC)COC(=O)c1ccccc1C(=O)OCC(CC)CCCC` (centres undefined) stands “inactive”; under `CO/C=C(/C(=O)OC)c1ccccc1Oc1cc(Oc2ccccc2C#N)ncn1`, “inactive”; under `CCCCOC(=O)c1ccccc1C(=O)OCCCC`, “inactive”. On to `CCOc1cc(Oc2ccc(C(F)(F)F)cc2Cl)ccc1[N+](=O)[O-]`, for which the call was inactive. Consider `CN(C)C(=S)SSC(=S)N(C)C`, for which the result was inactive. The same measure for `CCON=C(CC)C1=C(O)CC(c2c(C)cc(C)cc2C)CC1=O` (centres undefined): “inactive”; for `CC1COC(Cn2cncn2)(c2ccc(Oc3ccc(Cl)cc3)cc2Cl)O1` (centres undefined): “inactive”; for `COc1nc(C)nc(NC(=O)NS(=O)(=O)c2ccccc2CCC(F)(F)F)n1`: “inactive”. Under `CCc1nn(C)c(C(=O)NCc2ccc(C(C)(C)C)cc2)c1Cl` stands “inactive”. For the molecule `C=CCC1=C(C)C(OC(=O)C2C(C=C(C)C)C2(C)C)CC1=O` (centres undefined), the molecule was classed as inactive.

For the molecule `COc1nc(NC(C)C)nc(NC(C)C)n1`, the molecule was classed as inactive.

As to `Cc1ccc(-c2c(Cl)nc(C#N)n2S(=O)(=O)N(C)C)cc1`, the outcome was inactive.

Turning to `COc1cnc(OC)n2nc(NS(=O)(=O)c3c(OCC(F)F)cccc3C(F)(F)F)nc12`, the molecule was classed as inactive. With `Cc1c(F)c(F)c(COC(=O)C2C(/C=C(\Cl)C(F)(F)F)C2(C)C)c(F)c1F` (centres undefined), the call was inactive. Under `COC(=O)C(C)Oc1ccc(Oc2ccc(Cl)cc2Cl)cc1` (centres undefined) stands “inactive”; under `C=CCC1=C(C)[C@@H](OC(=O)[C@@H]2[C@@H](C=C(C)C)C2(C)C)CC1=O`, “inactive”; under `N#Cc1cc(Br)c(O)c(Br)c1`, “inactive”. Under `CC(C)(C)c1ccc(CSc2cnn(C(C)(C)C)c(=O)c2Cl)cc1` stands “inactive”. For the molecule `CCCCNC(=O)OCC#CI`, the molecule was classed as inactive. `COC(=O)c1ccccc1C(=O)OC`: the result was inactive.

For the origin of these results see PubChem BioAssay (EPA / NIEHS).
